# Screening results deposited in PubChem by several laboratories.
# Rows were chosen to be rich in hits. Some 12% of all compounds tested hit in one or more screens of this group.
# L major viab: inhibitors of Leishmania major promastigote growth; Leishmania major promastigotes, resazurin fluorescence viability; inhibition, % at 10 µM; actives 9% (n = 200,000); in the data active = inhibition above about 50%;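 also: promastigotes grown with compound for 44 hours at 28 °C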
# Arbovirus anti: arbovirus infection inhibition | arbovirus infection cell-based antiviral screen | inhibition, % at 10 µM | actives 0.37% (n = 200,000) | AID 1251; in the data active = inhibition above about 30%
# CHOP inhibitor: CHOP inhibition in unfolded protein response | actives 3.8% (n = 220,000) | inhibition, % at 10 µM | CHO-K1 CHOP-promoter luciferase, tunicamycin-induced, 15-18 h | AID 2732;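 active = compounds that reduced the stress-induced luciferase reporter signal by more than about 70% of percent inhibition, limit read from the data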;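 also: 0% = tunicamycin plus vehicle and 100% = wells without tunicamycin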
# WT yeast gro inh: growth inhibition of WT yeast, mitochondrial fusion screen. actives 2.1% (n = 190,000). mitochondrial fusion phenotypic screen, WT strain. AID 1362. inhibition, % at 10 µM; in the data active = inhibition above about 58%; tested in S. cerevisiae
# CHOP confirm: confirmation of CHOP induction inhibitors; shares compounds with CHOP inhibitor; CHO-CHOP promoter luciferase reporter, tunicamycin-induced, luminescence; inhibition, % at 10 µM; actives 45% (n = 2,100);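 active = mean of three repeat readings of reporter signal inhibition above a set limit, cut at about 70% in these data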;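 also: 0% = tunicamycin plus vehicle and 100% = wells lacking tunicamycin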
# Starred values were filed as active, the others as inactive; / = no result shown.
SMILES,L major viab,Arbovirus anti,CHOP inhibitor,WT yeast gro inh,CHOP confirm
O=C(Cn1ncc(Cl)c(Cl)c1=O)N1CCN(Cc2ccccc2)CC1,40,-36,107*,-17,-169
CC1(C)CC(C(CCN(Cc2ccccc2)C(=O)c2ccco2)c2ccc(F)cc2)CCO1 (centres undefined),38,-35,101*,75*,79*
CC(C)CNc1c(N)c(=O)oc2ccccc12,1,5,42,9,/
Cc1ccc2nc(SCC(=O)Nc3cc(C(F)(F)F)ccc3N3CCOCC3)[nH]c2c1,53*,-13,/,-2,10
COc1ccc(NCC(O)COc2ccc(C(C)(C)C)cc2)cc1 (centres undefined),-1,-2,104*,10,57
COc1ccccc1-c1c(C)nn2c(N3CCN(c4ccccc4OC)CC3)cc(C)nc12,32,5,52,26,/
O=C(COC(=O)c1cc(-c2cccs2)nn1-c1ccccc1)Nc1ccc(Cl)c([N+](=O)[O-])c1,-5,-7,32,21,/
CCSc1nnc(NC(=O)C2CC2c2ccccc2)s1 (centres undefined),82*,-1,102*,-2,-64
O=S1(=O)CC(O)C(N2CCCCC2)C1 (centres undefined),-6,10,24,-11,/
O=C1CNC(=S)N1CCc1ccccc1Cl,/,/,4,/,/
COc1cc(/C=N/N2CCN(C3c4ccccc4-c4ccccc43)CC2)ccc1O,2,-44,106*,34,38
CCCc1nnc(SCC(=O)N2CCOCC2)n1C,-6,4,-11,-22,/
Cc1cc(C)n(-c2nc3ccccc3nc2N2CCCCCC2)n1,20,3,96*,10,36
O=C(/C=C/c1ccccc1)C1=C(O)C(=O)N(CCO)C1c1ccc2c(c1)OCO2 (centres undefined),-7,-1,-13,-9,/
CCc1ccc(OCC(=O)NC(NC(=S)Nc2ccc(C)cc2C)C(Cl)(Cl)Cl)cc1 (centres undefined),15,-44,108*,20,113*
Cc1ccc(N(c2ncnc(N)c2[N+](=O)[O-])C2CCCCC2)cc1,5,0,105*,2,100*
CC(C)(NC(=O)N1CCOCC1)c1cccc(C(C)(C)NC(=O)N2CCOCC2)c1,-3,/,/,/,/
Cc1ccc2c(C)nc(Nc3nc(CSc4nc5ccccc5[nH]4)cc(=O)[nH]3)nc2c1,100*,-20,104*,10,106*
N#C/C(=C/c1ccc(N2CCCCCC2)o1)c1ccc(Cl)cc1,17,-43,103*,23,31
COc1cc2c(cc1NC(=O)CSCC(=O)O)oc1ccccc12,-1,10,3,15,/
c1cncc(-c2noc(C34CC5CC(CC(C5)C3)C4)n2)c1,14,11,12,13,/
O=C(O)c1cccc(S(=O)(=O)Nc2ccc(S(=O)(=O)N3CCOCC3)cc2)c1,-6,0,1,-8,/
O=C(O)c1c(-c2ccc(Cl)cc2)cn2ccccc12,-5,1,-15,-2,/
O=C(NCc1ccccc1Cl)C1CCN(S(=O)(=O)N2CCC3(CC2)OCCO3)CC1,-2,5,-7,19,/
CCN(CC)S(=O)(=O)c1ccc(N(C)Cc2cccnc2)nc1,-1,5,43,-13,/
SMILES,L major viab,Arbovirus anti,CHOP inhibitor,WT yeast gro inh,CHOP confirm
O=C(Nc1cc(Cl)ccc1N1CCOCC1)c1cccnc1Cl,/,/,3,/,/
O=C(Nc1ccc2c(c1)OCO2)Nc1ccc2c(c1)OCO2,-5,-7,19,-5,/
CCc1ccc(-c2ccc(SCC(=O)NCC3CCCO3)nn2)cc1 (centres undefined),-3,-2,-10,0,/
CCOC(=O)c1c(CSc2ccccc2)oc2ccc(O)cc12,20,4,105*,18,14
CC(C)(C)c1ccc(CN2N=Nc3ccccc3S2(=O)=O)cc1,101*,-36,108*,-21,124*
Cc1cc(NC(=O)COC(=O)c2cc(S(=O)(=O)N3CCOCC3)ccc2N2CCCCC2)no1,9,4,42,-4,/
CCn1c(=O)c([N+](=O)[O-])c(NCC2CCCO2)c2ccccc21 (centres undefined),/,/,1,/,/
Cc1ccc(S(=O)(=O)c2cn(Cc3ccc(F)cc3)c3cc4c(cc3c2=O)OCO4)cc1,13,28,-14,1,/
CC1C/C(=C/c2ccccn2)C(=O)/C(=C/c2ccccn2)C1 (centres undefined),100*,-39,108*,87*,113*
O=C(Nc1ccc(C(F)(F)F)cc1)c1cc(-c2cccnc2)nc2ccc(Br)cc12,-1,17,102*,41,93*
O=C(Nc1nc2ccc(Cl)cc2s1)c1ccc(N2CCCCC2)c([N+](=O)[O-])c1,9,-6,-9,8,/
O/N=C/c1cc(Cl)ccc1OCc1cccc2ccccc12,3,-30,113*,97*,31
Cc1ccc(-c2cc(C(=O)NCc3cnn(C)c3)c3cc(Br)ccc3n2)cc1,33,-22,101*,-6,20
Cc1[nH]n(-c2ccccc2)c(=O)c1/C=C1/C=c2ccccc2=N1,19,-3,103*,-18,78*
CN(C)c1ccc(/C=C2\C(=N)N3C(=NC2=O)Sc2cc(S(C)(=O)=O)ccc23)cc1,/,/,104*,/,-9
NC(=S)n1[nH]c(-c2ccc([N+](=O)[O-])cc2)c(N=Nc2cccc([N+](=O)[O-])c2)c1=O,1,-4,102*,23,98*
O=c1nc(SCc2c(F)cccc2Cl)nc(-c2ccc(Cl)cc2)[nH]1,/,/,101*,/,10
CCOc1cccc2sc(Cl)nc12,-10,0,6,-6,/
O=C(COC(=O)c1cc(S(=O)(=O)N2CCCCC2)ccc1N1CCOCC1)NCCc1ccc(F)cc1,15,5,-5,-7,/
COC(=O)c1ccccc1NC1=C/C(=N\S(=O)(=O)c2cccs2)c2ccccc2C1=O,100*,-44,107*,62*,109*
Cc1ccc2cc([N+](=O)[O-])ccc2n1,/,/,-14,/,/
Cc1cc(C)n(-c2nc(Nc3ccccc3C(F)(F)F)nc(-n3nc(C)cc3C)n2)n1,100*,-26,105*,16,122*
O=C(Nc1cccc(-c2nc3ncccc3o2)c1)c1sc2ccccc2c1Cl,-3,5,104*,4,103*
O=[N+]([O-])c1cccc(-c2cc(C(F)(F)F)n3nc(-c4ccccc4)cc3n2)c1,/,/,-6,/,/
Cc1ccc(S(=O)(=O)CCC(=O)OCC(=O)NC(N)=O)cc1,/,/,21,/,/
SMILES,L major viab,Arbovirus anti,CHOP inhibitor,WT yeast gro inh,CHOP confirm
COc1cccc(Nc2nnc(SCn3nnc4ccccc4c3=O)s2)c1,-6,-5,23,/,/
Cc1cc(NC(=O)CSc2nc3cc4c(cc3c(=O)n2CCc2ccccc2)OCO4)no1,-7,-14,99*,-2,101*
COc1ccc(C(=O)OCCNC(=O)c2c(Cl)nc3ccccn23)cc1,0,3,39,8,/
O=c1c2c([N+](=O)[O-])cc([N+](=O)[O-])cc2sn1-c1ccc(Br)cc1,-10,-9,97*,58,12
O=C(NCCO)C1CCN(C(=O)c2ccc(-c3ccccc3)cc2)CC1,-8,-8,2,-8,/
Cc1cc2cc(C=C(C#N)C#N)c(Cl)nc2cc1C,25,3,97*,5,2
O=C(NNc1ccccc1Br)C(O)(c1cccc(C(F)(F)F)c1)c1cccc(C(F)(F)F)c1,10,-30,103*,-3,118*
